# Measurements from PubChem BioAssay (EPA / NIEHS).
# Active and inactive are the calls of the source. Rule for the calls: active = hit-call score of the fitted dose curve at least 0.9, where 1 is the maximum; inactive = score below 0.9.
# Columns and labels:
# [1] = ATG_CRE_CIS: Attagene CIS-FACTORIAL HepG2 Assay for human cAMP Responsive Element (CRE) binding protein 3 (AID 2282926); details: HepG2 CRE cis-reporter, Attagene multiplexed mRNA; actives raise or lower the signal
# Procedure, shortened: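 Cells carrying cis-regulated reporter constructs respond through their own endogenous factors. After 24 h treatment, RNA is reverse-transcribed, amplified, labelled and sized by capillary electrophoresis; up- and down-regulation are both scored against vehicle.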
# [2] = target: CCAAT/enhancer-binding protein beta (Homo sapiens) (UniProt P17676); assay: ATG_C_EBP_CIS: Attagene CIS-FACTORIAL HepG2 Assay for human CCAAT/Enhancer Binding Protein (C/EBP) beta (AID 2282927); details: HepG2 Attagene cis-factorial transcription factor reporter; actives raise or lower the signal
# Procedure, shortened: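 Endogenous transcription factor activity in human liver HepG2 cells is inferred from induction of a CEBPB-linked reporter mRNA. Exposure lasts 24 h; activity is fitted in both directions relative to DMSO.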
# [3] = ATG_CMV_CIS: Attagene CIS-FACTORIAL HepG2 Assay for human CMV (Internal Marker) (AID 2282928); details: HepG2 CMV promoter reporter, transcription factor profiling; actives raise or lower the signal;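 note: endpoint acts as a background internal control marker rather than a target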
# Procedure, shortened: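 Reporter transcripts from transfected HepG2 cells are isolated after 24 h of chemical dosing, reverse-transcribed and amplified. Fragments labeled with 6-FAM are cut with HpaI and quantified by capillary electrophoresis; DMSO defines baseline.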
# [4] = ATG_DR4_LXR_CIS: Attagene CIS-FACTORIAL HepG2 Assay for human Liver X Receptor (LXR), DR4 submotif (AID 2282929); details: HepG2 Attagene DR4 cis-reporter, mRNA transcription; actives raise or lower the signal
# Procedure, shortened: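 HepG2 cells transiently transfected with cis-promoter-driven multiplexed reporter units (DR4 element) were dosed for 24 h. Reporter mRNA was quantified by RT-PCR, fluorescent primer extension, HpaI digestion and capillary electrophoresis; bidirectional fitting versus DMSO baseline.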
# [5] = target: Aryl hydrocarbon receptor (Homo sapiens) (UniProt P35869); assay: ATG_Ahr_CIS: Attagene CIS-FACTORIAL HepG2 Assay for human Aryl Hydrocarbon Receptor (Ahr) (AID 2282930); details: HepG2 AhR cis-factorial reporter transcription; actives raise or lower the signal
# Procedure, shortened: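 Transient MRTU transfection of HepG2 → 24 h compound exposure → total RNA, oligo(dT) RT → PCR, 6-FAM extension, HpaI cut → CE fluorescence. DMSO = baseline; bidirectional curve fit.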
# [6] = ATG_AP_1_CIS: Attagene CIS-FACTORIAL HepG2 Assay for human Activator Protein 1 (AP-1) (AID 2282931); details: HepG2 Attagene cis-factorial AP-1 reporter mRNA; actives raise or lower the signal
# Procedure, shortened: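 HepG2 cells transiently transfected with cis-element-driven multiplex reporter units; 24 h compound exposure. Reporter mRNA quantified by RT-PCR, FAM-labelled fragments resolved by capillary electrophoresis; bidirectional fit versus DMSO baseline.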
# [7] = ATG_AP_2_CIS: Attagene CIS-FACTORIAL HepG2 Assay for human Activator Protein 2 (AP-2) (AID 2282932); details: HepG2 AP-2 cis-reporter, Attagene transcription factor profiling; actives raise or lower the signal
# Procedure, shortened: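 Transiently transfected HepG2 cells are exposed to chemical for 24 h. Reporter transcripts are then measured as fluorescence following RT-PCR and capillary separation, and gain- or loss-of-signal is fitted relative to DMSO.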
# [8] = ATG_BRE_CIS: Attagene CIS-FACTORIAL HepG2 Assay for human Bone Morphogenetic Protein (BMP) Response Element (BRE) (AID 2282933); details: HepG2 BMP response element reporter, Attagene transcription factor profiling; actives raise or lower the signal
# Procedure, shortened: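 Endogenous transcription factor activity at a BMP response element was monitored in transfected HepG2 cells 24 h after dosing. Fluorescent RT-PCR products were resolved by capillary electrophoresis, and activity was fitted in both directions versus DMSO.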
# [9] = target: Retinoic acid receptor alpha (Homo sapiens) (UniProt P10276); assay: ATG_DR5_RAR_CIS: Attagene CIS-FACTORIAL HepG2 Assay for human Retinoic Acid Receptor Alpha (RARE), DR5 submotif (AID 2282934); details: HepG2 Attagene cis-factorial RARE DR5 reporter, mRNA; actives raise or lower the signal;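 for AC50: reporter responds to endogenous RAR alpha beta and gamma in HepG2 not RARA alone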
# Procedure, shortened: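 Transient MRTU transfection of HepG2; 24 h compound treatment; TriZol RNA, oligo(dT) RT, PCR, FAM labelling, capillary electrophoresis. Bidirectional fit vs DMSO. Endogenous TF activity at DR5 RARE.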
# [10] = target: Transcription factor E2F1 (Homo sapiens) (UniProt Q01094); assay: ATG_E2F_CIS: Attagene CIS-FACTORIAL HepG2 Assay for human E2F Transcription Factor 1 (AID 2282935); details: HepG2 Attagene cis-reporter, E2F reporter RNA transcripts; actives raise or lower the signal
# Procedure, shortened: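 Fluorescent RT-PCR products, digested with HpaI for 2 h at 37 C, are separated by capillary electrophoresis. Source RNA comes from transfected HepG2 cultures treated for 24 h.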
# [11] = ATG_E_Box_CIS: Attagene CIS-FACTORIAL HepG2 Assay for human Enhancer Box (E-box) (AID 2282936); details: HepG2 E-box cis-reporter transcription, actives raise or lower the signal
# Procedure, shortened: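 Fluorescent reporter fragments separated by capillary electrophoresis gave the signal; mRNA came from HepG2 cells transfected with cis-element reporters and treated 24 h. Curves fitted bidirectionally relative to DMSO controls.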
# [12] = ATG_M_61_CIS: Attagene CIS-FACTORIAL HepG2 Assay for M61 Transcription Factor (Internal Marker) (AID 2282937); details: HepG2 Attagene CIS-FACTORIAL M61 internal marker reporter; actives raise or lower the signal
# Procedure, shortened: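 HepG2 cells transiently transfected with cis-element-driven multiple reporter transcription units, dosed for 24 h. Reporter mRNA measured by RT-PCR, 6-FAM primer-extension labelling, HpaI digestion and capillary electrophoresis; bidirectional fit versus DMSO baseline.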
# [13] = ATG_EGR_CIS: Attagene CIS-FACTORIAL HepG2 Assay for human Early Growth Response 1 (EGR1) (AID 2282938); details: HepG2 Attagene CIS-FACTORIAL EGR reporter mRNA; actives raise or lower the signal
# Procedure, shortened: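 HepG2 cells transiently transfected with cis-promoter-driven multiplexed reporter transcription units; reporter mRNA measured 24 h after compound dosing by RT-PCR, 6-FAM primer extension, HpaI digestion and capillary electrophoresis. Bidirectional fit versus DMSO baseline.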
# [14] = ATG_M_19_CIS: Attagene CIS-FACTORIAL HepG2 Assay for M19 Transcription Factor (Internal Marker) (AID 2282939); details: HepG2 Attagene CIS-FACTORIAL M19 internal marker reporter; actives raise or lower the signal
# Procedure, shortened: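 Background-control endpoint from a multiplexed HepG2 reporter panel. Cells carrying cis-regulated reporter constructs are treated 24 h, then reporter transcripts are amplified, fluorescently labelled and sized by capillary electrophoresis. DMSO defines baseline.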
# [15] = ATG_Ets_CIS: Attagene CIS-FACTORIAL HepG2 Assay for human Erythroblast Transformation Specific (ETS) (AID 2282941); details: HepG2 ETS cis-reporter transcription, actives raise or lower the signal
# Procedure, shortened: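 Bidirectional fit versus DMSO of reporter mRNA signal, detected by RT-PCR and capillary electrophoresis in HepG2 cells transiently transfected with cis-element reporters and dosed 24 h.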
# [16] = target: Hepatocyte nuclear factor 3-beta (Homo sapiens) (UniProt Q9Y261); assay: ATG_FoxA2_CIS: Attagene CIS-FACTORIAL HepG2 Assay for human Forkhead box A2 (FOXA2) (AID 2282942); details: HepG2 cis-reporter transcription factor activity, 24 h; actives raise or lower the signal
# Procedure, shortened: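 HepG2 cells transiently transfected with multiple cis-regulated reporter transcription units, dosed for 24 h. Reporter mRNA measured by RT-PCR, 6-FAM labelling, HpaI digestion and capillary electrophoresis; bidirectional fitting against DMSO baseline.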
# [17] = ATG_FoxO_CIS: Attagene CIS-FACTORIAL HepG2 Assay for human Forkhead box O (FoxO) (AID 2282943); details: HepG2 Attagene cis-reporter, FoxO element, mRNA; actives raise or lower the signal
# Procedure, shortened: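 HepG2, transient MRTU transfection (cis element, endogenous TFs). Dose 24 h. TriZol RNA → oligo(dT) RT → PCR → 6-FAM primer extension → HpaI cut → CE. Gain/loss vs DMSO.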
# [18] = ATG_GATA_CIS: Attagene CIS-FACTORIAL HepG2 Assay for human GATA Binding Protein (AID 2282944); details: HepG2 GATA cis-element reporter, Attagene multiplex mRNA; actives raise or lower the signal
# Procedure, shortened: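 Endogenous transcription factor activity was captured through cis-promoter-driven reporters in transfected HepG2 cells. After 24 h exposure, reporter transcripts were quantified by RT-PCR with fluorescent capillary electrophoresis, and responses fitted both directions against DMSO.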
# [19] = ATG_GLI_CIS: Attagene CIS-FACTORIAL HepG2 Assay for human Zinc Finger Protein GLI1 (AID 2282945); details: HepG2, Attagene cis-factorial reporter mRNA, GLI element; actives raise or lower the signal
# Procedure, shortened: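 Bidirectional curve fits relative to DMSO, using reporter mRNA levels from RT-PCR plus capillary electrophoresis. Cells were HepG2 transiently carrying cis-regulated reporter constructs, harvested 24 h after dosing.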
# [20] = ATG_ERE_CIS: Attagene CIS-FACTORIAL HepG2 Assay for Estrogen Response Element (ERE) (AID 2282940); details: HepG2 ERE cis-reporter, Attagene RNA transcript; actives raise or lower the signal
# Procedure, shortened: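 Cells used were human hepatoma HepG2, transfected with multiple reporter transcription units under cis-regulatory promoters. Reporter mRNA, read 24 h post-dosing via fluorescent RT-PCR products on capillary electrophoresis, was fitted bidirectionally relative to DMSO.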
# CCAAT/enhancer-binding protein beta (Homo sapiens), sequence (P17676 whole entry, looked up): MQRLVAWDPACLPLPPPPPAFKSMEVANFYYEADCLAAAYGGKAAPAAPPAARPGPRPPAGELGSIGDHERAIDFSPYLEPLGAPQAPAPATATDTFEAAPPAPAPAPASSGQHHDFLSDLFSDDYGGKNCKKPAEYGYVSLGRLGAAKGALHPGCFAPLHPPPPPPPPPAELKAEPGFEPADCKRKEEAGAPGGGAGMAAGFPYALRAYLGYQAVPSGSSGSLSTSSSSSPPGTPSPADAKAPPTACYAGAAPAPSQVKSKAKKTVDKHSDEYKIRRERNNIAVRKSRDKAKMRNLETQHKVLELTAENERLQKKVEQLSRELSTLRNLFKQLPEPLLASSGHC
# Transcription factor E2F1 (Homo sapiens), sequence (Q01094 whole entry, looked up): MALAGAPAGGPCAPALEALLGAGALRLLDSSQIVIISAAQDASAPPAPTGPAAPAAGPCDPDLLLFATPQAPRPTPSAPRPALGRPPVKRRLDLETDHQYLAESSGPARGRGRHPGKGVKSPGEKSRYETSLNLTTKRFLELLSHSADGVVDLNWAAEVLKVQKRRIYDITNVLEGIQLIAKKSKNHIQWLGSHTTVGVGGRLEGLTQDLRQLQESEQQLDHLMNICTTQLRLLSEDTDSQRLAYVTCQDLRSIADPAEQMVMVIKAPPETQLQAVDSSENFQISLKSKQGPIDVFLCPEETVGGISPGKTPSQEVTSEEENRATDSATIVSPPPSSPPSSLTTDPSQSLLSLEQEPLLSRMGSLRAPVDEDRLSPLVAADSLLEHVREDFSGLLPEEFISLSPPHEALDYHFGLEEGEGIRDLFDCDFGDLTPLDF
# Aryl hydrocarbon receptor (Homo sapiens), sequence (P35869 whole entry, looked up): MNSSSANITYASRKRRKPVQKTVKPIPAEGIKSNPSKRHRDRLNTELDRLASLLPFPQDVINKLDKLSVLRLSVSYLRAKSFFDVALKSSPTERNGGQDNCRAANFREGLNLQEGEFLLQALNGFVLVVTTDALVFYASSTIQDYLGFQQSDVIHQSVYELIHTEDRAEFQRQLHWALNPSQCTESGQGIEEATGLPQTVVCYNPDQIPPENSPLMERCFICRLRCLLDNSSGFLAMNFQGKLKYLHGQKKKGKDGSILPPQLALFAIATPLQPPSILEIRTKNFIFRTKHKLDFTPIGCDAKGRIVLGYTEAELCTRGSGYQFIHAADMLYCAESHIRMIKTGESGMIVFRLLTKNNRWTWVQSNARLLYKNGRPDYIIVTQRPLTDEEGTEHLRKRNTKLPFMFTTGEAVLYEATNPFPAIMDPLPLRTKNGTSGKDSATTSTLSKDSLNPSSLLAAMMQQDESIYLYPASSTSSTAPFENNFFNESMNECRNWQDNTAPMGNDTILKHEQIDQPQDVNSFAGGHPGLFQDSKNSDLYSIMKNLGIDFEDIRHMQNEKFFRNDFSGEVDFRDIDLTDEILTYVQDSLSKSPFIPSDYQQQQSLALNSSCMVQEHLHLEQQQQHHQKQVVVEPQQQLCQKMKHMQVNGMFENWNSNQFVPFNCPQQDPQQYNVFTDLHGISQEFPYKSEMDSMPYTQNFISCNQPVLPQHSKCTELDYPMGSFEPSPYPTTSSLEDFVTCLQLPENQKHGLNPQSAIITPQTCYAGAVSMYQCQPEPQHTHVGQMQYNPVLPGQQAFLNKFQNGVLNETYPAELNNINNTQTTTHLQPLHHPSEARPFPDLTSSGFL
# Hepatocyte nuclear factor 3-beta (Homo sapiens), sequence (Q9Y261 whole entry, looked up): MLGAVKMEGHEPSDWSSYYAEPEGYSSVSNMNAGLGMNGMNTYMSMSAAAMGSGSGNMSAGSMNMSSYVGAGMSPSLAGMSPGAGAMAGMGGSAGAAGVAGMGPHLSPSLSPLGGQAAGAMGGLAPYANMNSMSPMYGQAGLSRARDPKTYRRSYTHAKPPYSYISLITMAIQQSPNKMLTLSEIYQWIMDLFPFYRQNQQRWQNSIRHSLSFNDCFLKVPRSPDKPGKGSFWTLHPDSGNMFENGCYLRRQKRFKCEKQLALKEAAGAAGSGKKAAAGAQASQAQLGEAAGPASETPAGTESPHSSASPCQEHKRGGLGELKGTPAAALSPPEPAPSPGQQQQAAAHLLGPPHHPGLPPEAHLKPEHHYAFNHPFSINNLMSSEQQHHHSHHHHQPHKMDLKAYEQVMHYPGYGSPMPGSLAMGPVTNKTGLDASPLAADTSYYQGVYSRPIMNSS
# Retinoic acid receptor alpha (Homo sapiens), sequence (P10276 whole entry, looked up): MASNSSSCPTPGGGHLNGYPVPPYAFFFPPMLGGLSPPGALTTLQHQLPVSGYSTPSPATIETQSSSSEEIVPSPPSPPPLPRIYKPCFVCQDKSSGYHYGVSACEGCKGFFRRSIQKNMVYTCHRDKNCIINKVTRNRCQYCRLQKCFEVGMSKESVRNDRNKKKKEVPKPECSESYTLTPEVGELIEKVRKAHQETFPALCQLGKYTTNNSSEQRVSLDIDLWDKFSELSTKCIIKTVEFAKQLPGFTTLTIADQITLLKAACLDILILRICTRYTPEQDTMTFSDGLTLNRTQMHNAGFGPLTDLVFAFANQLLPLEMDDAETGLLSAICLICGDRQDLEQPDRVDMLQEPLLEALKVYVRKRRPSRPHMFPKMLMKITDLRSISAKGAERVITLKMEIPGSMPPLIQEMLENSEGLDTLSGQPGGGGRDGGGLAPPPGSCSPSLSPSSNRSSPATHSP
compound,measurement,setting,value
CCCCC(CC)COC(=O)/C=C\C(=O)OCC(CC)CCCC (centres undefined),AC50,[1],45 µM (active)
same,AC50,[2],56.9 µM (active)
same,outcome,[3],inactive
same,AC50,[4],54.7 µM (active)
same,outcome,[5],inactive
same,AC50,[6],52.7 µM (active)
same,outcome,[7],inactive
same,outcome,[8],inactive
same,AC50,[9],100 µM (active)
same,AC50,[10],100 µM (active)
same,outcome,[11],inactive
same,outcome,[12],inactive
same,outcome,[13],inactive
same,outcome,[14],inactive
same,outcome,[15],inactive
same,outcome,[16],inactive
same,outcome,[17],inactive
same,outcome,[18],inactive
same,outcome,[19],inactive
Nc1ccc(F)c([N+](=O)[O-])c1,outcome,[1],inactive
same,outcome,[2],inactive
same,outcome,[3],inactive
same,outcome,[4],inactive
same,outcome,[5],inactive
same,outcome,[6],inactive
same,outcome,[7],inactive
same,outcome,[8],inactive
same,outcome,[10],inactive
same,outcome,[11],inactive
same,outcome,[12],inactive
same,outcome,[13],inactive
same,outcome,[14],inactive
same,outcome,[20],inactive
same,outcome,[15],inactive
same,outcome,[16],inactive
same,outcome,[17],inactive
same,outcome,[18],inactive
same,outcome,[19],inactive
COCCCOc1ccnc(CS(=O)c2nc3ccccc3[nH]2)c1C (centres undefined),outcome,[1],inactive
same,outcome,[2],inactive
same,outcome,[3],inactive
same,outcome,[4],inactive
same,AC50,[5],14.7 µM (active)
same,outcome,[6],inactive
same,outcome,[7],inactive
same,outcome,[8],inactive
same,outcome,[9],inactive
same,outcome,[10],inactive
same,outcome,[12],inactive
same,outcome,[13],inactive
same,outcome,[15],inactive
same,outcome,[16],inactive
same,outcome,[17],inactive
same,outcome,[18],inactive
same,outcome,[19],inactive
CC(C)c1cccc(O)c1,outcome,[1],inactive
same,outcome,[2],inactive
same,outcome,[3],inactive
same,outcome,[4],inactive
same,outcome,[5],inactive
same,outcome,[6],inactive
same,outcome,[7],inactive
same,outcome,[8],inactive
same,outcome,[10],inactive
same,outcome,[11],inactive
same,outcome,[12],inactive
same,outcome,[13],inactive
same,outcome,[14],inactive
same,AC50,[20],104 µM (active)
same,outcome,[15],inactive
same,outcome,[16],inactive
same,outcome,[17],inactive
same,outcome,[18],inactive
same,outcome,[19],inactive
